From paper PMC5540273 (PLoS ONE, 2017) come the findings set out here.
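Note: KINOMEscan kinase panel screen.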

The subject of this assay is T1, MEK4.
T1 construct: gene MAP2K4
The following applies: concentration: 1 μM,replicates: in singlicate; n = 1.
As to `CSc1nccc(-c2c(-c3ccc(F)cc3)ncn2CCCN2CCOCC2)n1.Cl` [SB-217146], the “%Inh” value came out at 16%.

For `NC(=O)c1ccc(-c2cc3ncnc(SCC(=O)O)c3s2)cc1`, the “%Inh” value came to 0%.

As to `COc1cccc(C2=C(Nc3cccc(Cl)c3)C(=O)NC2=O)c1` [SB-341556], the “%Inh” value was found to be 4%.

As for `Cn1ccc2ncnc(Oc3ccc(NC(=O)Nc4ccnc(C(F)(F)F)c4)c(Cl)c3)c21`, the “%Inh” value stood at 0%.

With `Cc1n[nH]c2cc(Nc3ccnc(Nc4cccc(CN5CCOCC5)c4)n3)ccc12` [GW682569], the “%Inh” value stood at 16%.

With `COC(=O)c1cccc(NC(=O)NC2CCN(c3ccnc(NCc4ccc(F)cc4)n3)CC2)c1` [GSK1379860], the “%Inh” value is listed as 0%.

Turning to `CS(=O)c1ccc(-c2coc3ccc(-c4n[nH]c(=O)o4)cc23)cc1` (stereo not shown), the “%Inh” value was found to be 43%.

As to `Cc1cccc2c(-c3ccncc3)c(-c3ccc(F)cc3)nn12.Cl` [GW461487], the “%Inh” value stood at 52%.

As to `FC(F)(F)c1cc(Br)cc(Nc2nccc(-c3cnn4ncccc34)n2)c1` [GW810578], the “%Inh” value worked out at 21%.

For the compound `O=C1NCCc2[nH]c(-c3ccncc3)cc21`, the “%Inh” value was determined as 0%.

`C[C@@H](Oc1cc(-n2cnc3cc(-c4ccncc4)ccc32)sc1C(N)=O)c1ccccc1Cl` [GSK479719]: the “%Inh” value is recorded as 37%.

Regarding `NC(=O)Nc1sc(-c2ccc(F)cc2)cc1C(N)=O` [GW789449], the “%Inh” value was 24%.

Take `O=C(Nc1ccc(Oc2ccc3nc(NC(=O)C4CC4)cn3n2)c(F)c1)c1cccn(-c2ccccc2)c1=O`: the “%Inh” value is 0%.

Take `Cc1ccc(CC(=O)N2CCc3cc(-c4cn(C)c5ncnc(N)c45)ccc32)cc1` [GSK2634758]: the “%Inh” value was found to be 22%.

For the compound `Cl.Nc1n[nH]c2cc(-c3ccccn3)ccc12` [GSK2189892], the “%Inh” value was 5%.

As for `Cn1ccc2ncnc(Oc3ccc(NC(=O)Nc4cnn(C(C)(C)C)c4)c(Cl)c3)c21`, the “%Inh” value is on record as 0%.

`Cn1ccc2ncnc(Oc3ccc(NC(=O)Nc4cncc(C(F)(F)F)c4)c(Cl)c3)c21`: the “%Inh” value was 1%.

On to `CCN1CCN(CCCC(=O)Nc2n[nH]c3nc(-c4ccc(O)cc4)c(Br)cc23)CC1` [SB-731579], for which the “%Inh” value worked out at 0%.

Regarding `CC(C)c1nc(-c2cccc(NS(=O)(=O)c3ccccc3)c2)c(-c2ccnc(Nc3ccc4c(c3)CN(C)CC4)n2)s1` [GSK1649598], the “%Inh” value came out at 99.5%.

In the case of `C[C@@H]1CNc2c(sc3ccc4nc(-c5ccncc5)ccc4c23)C(=O)N1`, the “%Inh” value stood at 0%.

As to `COc1cccc(OC)c1C(=O)Nc1cccc(-c2nn3ccccc3c2-c2ccnc(Nc3cccc(F)c3)n2)c1` [GSK361065], the “%Inh” value is on record as 0%.

In the case of `Cc1cccc(-c2nc(Nc3ccncc3)c3sccc3n2)n1` [GW869641], the “%Inh” value was found to be 35%.

As for `c1ccc(Oc2ccc(Nc3ccnc4ccc(-c5ccccn5)cc34)cc2)cc1` [GW407034], the “%Inh” value was 16%.

With `C[C@@H](Oc1cc(-n2cnc3cc(-c4cnn(C)c4)ccc32)sc1C(N)=O)c1ccccc1Cl` [GSK580432], the “%Inh” value stood at 18%.

Consider `CS(=O)(=O)c1cccc(CNc2nc(Nc3ccc4c(c3)[C@@H]3C[C@@H]4CNC3=O)ncc2C(F)(F)F)c1`, for which the “%Inh” value stood at 89%.

`COc1cccc(CNC(=O)NC2CCN(c3ccnc(Nc4cc(OC)c(OC)c(OC)c4)n3)C2)c1` (stereo not shown) [GSK1379765]: the “%Inh” value amounted to 25%.

In the case of `Cc1nnc(-c2ccc3occ(-c4ccc(S(C)=O)cc4)c3n2)o1` (stereo not shown), the “%Inh” value is on record as 0%.

`COc1cc2ncn(-c3cc(OCC4CCCCC4)c(C(N)=O)s3)c2cc1OC` [GSK204559]: the “%Inh” value is listed as 13%.

Regarding `CC(=O)Nc1nc2cnc(Nc3cc(NC(=O)c4cccc(CC(C)(C)C#N)c4)ccc3C)nc2s1`, the “%Inh” value came to 25%.

As for `CN(c1ccc2c(c1)nc(NCc1ccc(F)cc1)n2C)c1ccnc(Nc2ccc(CS(C)(=O)=O)cc2)n1.Cl` [GW813244], the “%Inh” value was 40%.

For the compound `Cc1ccc(C(=O)Nc2ccc(Oc3ccc4nc(NC(=O)C5CC5)cn4c3)c(F)c2)c(=O)n1-c1ccccc1`, the “%Inh” value stood at 0%.

Turning to `COc1cc2c(Nc3ccc(NC(=O)c4ccccc4)cc3)ncnc2cc1OCCCN1CCOCC1` [GSK301329], the “%Inh” value was determined as 5%.

Regarding `N#Cc1cccc(C(=O)NC2CCN(c3ccnc(Nc4ccc(F)cc4)n3)C2)c1` (stereo not shown) [GSK1379708], the “%Inh” value is given as 17%.

Consider `O=C(NOCC1CC1)c1cc(Br)c(F)c(F)c1Nc1ccc(I)cc1Cl`, for which the “%Inh” value is on record as 0%.

`COc1cc2nccc(Nc3ccc(Oc4ccccc4)cc3)c2cc1OC.Cl` [GI261656]: the “%Inh” value turned out to be 11%.

On to `O=C(Nc1cccc(C(F)(F)F)c1)c1cccc(Oc2ccc3nccn3n2)c1`, for which the “%Inh” value turned out to be 31%.

For `CN(c1ccccc1CNc1nc(Nc2ccc3c(c2)CC(=O)N3)ncc1C(F)(F)F)S(C)(=O)=O`, the “%Inh” value turned out to be 84%.
